Only some compounds are listed: those with a hit (about 17% of all), similar ones and a draw of the others.
TGFb inhibitor: TGF-b pathway inhibition; HepG2 CAGA-GFP TGF-b/SMAD3 reporter, GFP fluorescence, 18 h; TGF-beta stimulated, 500 pg/mL final; actives 1.2% (n = 410,000); Potency, µM (doses to about 46.1 µM), inactives show at the highest dose activity, negative = inhibition, actives largely listed as inhibitors; note: % is set by controls: 0 for no effect and ±100 for the full control effect; nearly all actives have a fitted effect of over 65% in size
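Read-out: total well GFP (ex488/em500-530) summed from mean per-cell fluorescence. Cells: HEPG2 CAGA-GFP, 1% FBS DMEM, 18 h at 37 degrees C with 500 pg/mL final TGF-beta. Unstimulated wells served as the full-inhibition control; stimulated DMSO wells = 0%.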
DT40 TDP1 CPT: DT40-hTDP1 cell growth loss with CPT; chicken DT40 Tdp1-/-;hTDP1 cells + 20 nM CPT, ATP luminescence, 48 h; actives 12% (n = 420,000); Potency, µM (highest dose often 46.2 µM), inactives show at the highest dose activity change, negative = growth inhibition, usual class: inhibitors; note: % is set by controls: 0 for no effect and ±100 for the full control effect; nearly all actives have a fitted effect of over 55% in size
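Chicken DT40 Tdp1-/- cells stably complemented with human TDP1 were seeded at 400 cells/well in medium containing 20 nM camptothecin, exposed to pin-transferred compounds, and grown at 37 °C for at least 48 hr. Viability was read as ATP luminescence.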
S2 tox: cell viability loss in ATXN counter-screen. actives 0.49% (n = 400,000). AID 651635. Potency, µM (top dose mostly 56.7 µM), usual class: cytotoxic. S2 cells (HEK-293 line with an ATXN2-luciferase reporter) viability, CellTiter-Fluor protease fluorescence, 24 h; note: nearly all actives have a fitted effect of over 40% in size
DT40 TDP1 no CPT: qHTS for Inhibitors of human tyrosyl-DNA phosphodiesterase 1 (TDP1): qHTS in cells in absence of CPT; DT40 Tdp1-/- hTDP1 cells, no CPT, ATP luminescence, 48 h; actives 15% (n = 420,000); Potency, µM (doses to about 46.2 µM), inactives show top-dose activity change, negative = growth inhibition, usual class: inhibitors; AID 686978, 2013; note: % is set by controls: 0 for no effect and ±100 for the full control effect; nearly all actives have a fitted effect of over 55% in size
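A cellular qHTS used chicken DT40 cells lacking endogenous Tdp1 but carrying stably transfected human TDP1. Compounds were applied without camptothecin, and cell growth kinetics were judged by ATP-dependent luminescence after ≥48 hr.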
HepG2 viability: HepG2 cytotoxicity, counter-screen for TGF-b inhibitors; actives 0.76% (n = 410,000); HepG2 CAGA-GFP viability, ATP luminescence, 18 h; Potency, µM (doses to about 46.1 µM), without a hit: at the highest dose activity change, negative = cytotoxicity, hits mostly cytotoxic; AID 588856
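HepG2 CAGA-GFP cells (1000/well, DMEM with 1% FBS) received compound, then TGF-beta at 500 pg/mL final, and were incubated 18 hours at 37 degrees C. Viability was read by CellTiter-Glo luminescence. Media-only wells were set as complete cell-killing and DMSO as no toxicity.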
ATXN2 expr inh: reduces ATXN2 reporter expression in HEK-293 cells | actives 0.72% (n = 360,000) | HEK-293 ATXN2-luciferase reporter, luminescence, 24 h | Potency, µM (doses to about 57 µM), for inactives: at the top dose activity change, negative = inhibition, most hits filed as inhibitors; note: % is set by controls: 0 for no effect and ±100 for the full control effect; nearly all actives have a fitted effect of over 55% in size
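qHTS (up to 57 uM final) was run with 24 h compound exposure of reporter cells at 37 °C. Each well was multiplexed: SteadyGlo luminescence measured ATXN2-luciferase expression after a fluorogenic Gly-Phe-AFC viability readout (25 uM final).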
* = called active by the depositor; i = inactive; ? = inconclusive; . = no result given. Calls come from the whole dose curve; as a rule, active = well fitted curve in the direction sought with a large enough effect; inconclusive = small, poorly fitted or top-dose-only effect, or another doubt; inactive = no such curve, though single readings can be large; an effect the other way counts as inactive or inconclusive. Potency is the fitted concentration of half-maximal effect.

SMILES | TGFb inhibitor | DT40 TDP1 CPT | S2 tox | DT40 TDP1 no CPT | HepG2 viability | ATXN2 expr inh
Cn1c(N2CCCC2)nc2c1c(=O)n(Cc1ccc(Cl)cc1)c(=O)n2C | -8% | ? | ? | ? | -33% | -10%
O=C(NCc1cccc(F)c1)c1ccccc1NC(=O)c1nsc2ccccc12 | -23% | ? | . | 23µM* | -38% | .
C=Cc1ccc(CSc2nc(-c3ccc(OC)cc3)nc3c2Cc2c(CO)cnc(C)c2O3)cc1 | -6% | 5.8µM* | i | 5.2µM* | 4% | 13%
CC(C)c1cc(CN2C(C)COCC2C)cc(C(C)C)c1O (stereo not given) | -18% | 21µM* | i | ? | -16% | -7%
O=S(=O)(NCc1ccc(Cl)cc1)c1ccc2[nH]c3c(c2c1)CCCC3 | 16µM* | ? | ? | 5.8µM* | 16µM* | ?
COc1ccc(C2=CC(=O)C[C@H](c3ccc(Cl)cc3)C2)cc1 | ? | 16µM* | i | ? | -16% | 5%
Cc1ccc(-c2cc3nc(-c4ccccc4)cc(N4CCOCC4)n3n2)cc1 | 35% | -29% | i | ? | 0% | -3%
Cc1[nH]n2c(=O)cc(-c3ccccc3Cl)nc2c1-c1ccccc1 | ? | 9.2µM* | i | 2.6µM* | -46% | -25%
CSCC[C@H](NC(=O)C(C)(C)Oc1ccc(Cl)cc1)c1nc2ccccc2[nH]1 | -11% | ? | ? | ? | -1% | .
Cc1ccc2nc(SCc3nc(-c4ccc(Cl)cc4)no3)[nH]c2c1 | ? | 16µM* | i | 23µM* | -73% | ?
Cc1ccc(-c2nnc(Nc3ccccc3)o2)cc1 | 3% | -25% | i | ? | -46% | 22µM*
CCc1nc2ccc(C(=O)Nc3cccc(OC)c3)cn2c1N(CC)CCN(C)C | 20% | 4% | i | 3% | 5% | 19%
O=C(Nc1cccnc1)c1ccc(COc2cc(Cl)ccc2Cl)o1 | ? | ? | i | 18µM* | -5% | -30%
O=C(NCC(=O)N1CCCCCC1)c1ccc(OC(F)F)cc1 | -3% | 3% | i | -7% | -8% | 1%
CCN(Cc1ccccc1)c1ccc(N=Nc2nn(C)c(C)c2[N+](=O)[O-])cc1 | 11% | -27% | ? | ? | 3% | 63%
O=C(CNC(=O)c1cccc(Cl)c1)NCCCSc1ccccc1 | 32% | ? | i | 23µM* | -3% | -4%
O=S(=O)(c1cccc(C(F)(F)F)c1)n1c(/C=C/c2ccccc2)nc2ccccc21 | 4% | 8.2µM* | . | 10µM* | -20% | .
CCCCn1nnnc1C1(C)CCC(=O)N1CCCN1CCOCC1 (stereo not given) | . | -4% | ? | -1% | . | -4%
Cc1nc2ccc(NC(=O)c3cccs3)cc2c(=O)n1Cc1ccc(Cl)cc1 | ? | 18µM* | ? | ? | -30% | 14µM*
CCc1ccccc1NC(=O)CSc1nnc(-c2ccc(OC)cc2)s1 | ? | 9% | i | -20% | -17% | 10%
COc1ccc(CNC(=O)COC(=O)c2cnccn2)cc1 | 4% | -12% | i | 20% | 2% | 6%
Cc1cc(C)n(/C(=C/N(C)C)C(=O)c2ccccc2)n1 | 0% | -15% | i | 22% | 2% | 11%
Cc1ccc(Oc2c(C(N)=O)cc([N+](=O)[O-])cc2[N+](=O)[O-])cc1 | ? | 5.8µM* | ? | 5.2µM* | -83% | ?

Compound activity as filed in PubChem.
